Bioassay records from PubChem.
This is a sample that favours compounds with a hit; in the whole collection about 5.3% have one here.
15-hLO-2 inh: blocks human 15-lipoxygenase 2 activity. O15296. purified 15hLO-2, xylenol orange hydroperoxide absorbance. Potency, µM (titrated, usually from 57.1 µM), hits mostly inhibitors. 110,000 compounds, 0.56% hits; note: nearly all actives have a fitted effect of over 60% in size
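Enzyme 50 nM, AA 45 uM, 25 mM Hepes pH 7.5 + 0.01% Triton X-100; cpd preinc 15 min RT, rxn 90 min RT; stop/detect with 200 uM XO + 300 uM Fe(II) in 50 mM H2SO4, 30 min; A573/A405.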
PNC inhibitor: perinucleolar compartment assembly inhibition; PC3M PTB-GFP, PNC prevalence imaging, 16 h; active compounds read low; activity change (PNC), negative = inhibition, % at 10 µM; 140,000 compounds, 3.1% hits; AID 2417;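 active = readout at or below -70, meaning at least 70% loss of cells showing the perinucleolar compartment, a nuclear body marking cancer cells; inconclusive = readout between -30 and a set limit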
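Read-out is percentage of cells bearing a perinucleolar compartment, from automated 20x imaging of fixed, Hoechst-stained PC3M PTB-GFP cells. Cells were seeded 4 h, then exposed 16 h to compound (23 nl of library stock) in duplicate plates.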
HPGD block: HPGD (human) dehydrogenase inhibition; P15428; purified HPGD, NADH fluorescence kinetic, PGE2 substrate; Potency, µM, hits mostly inhibitors; 150,000 compounds, 4.3% hits; AID 894; active = well fitted inhibition curve with a large enough effect, not every such curve was filed as active; inconclusive = small, poorly fitted or top-dose-only effect, or another doubt; inactive = no such curve, though single readings can be large or run the other way
Target sequence (P15428 whole entry, looked up): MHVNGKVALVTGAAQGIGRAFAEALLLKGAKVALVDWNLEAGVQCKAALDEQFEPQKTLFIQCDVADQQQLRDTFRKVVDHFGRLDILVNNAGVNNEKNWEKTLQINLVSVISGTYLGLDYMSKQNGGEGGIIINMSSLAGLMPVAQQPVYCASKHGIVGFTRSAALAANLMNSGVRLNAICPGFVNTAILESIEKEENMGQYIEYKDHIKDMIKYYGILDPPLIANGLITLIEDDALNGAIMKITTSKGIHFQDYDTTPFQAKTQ
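20 nM HPGD preincubated 15 min at room temperature with compound in 50 mM Tris-HCl pH 8, 0.01% Tween 20. Started with 1 mM NAD+ and 30 uM prostaglandin E2; NADH fluorescence (360/450 nm) read 5 times over 30-s intervals, last minus first.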
IMPase inh: membrane-permeable compound that blocks inositol monophosphatase; CHO-M1 cells, IP1 accumulation, HTRF TR-FRET ratio; 120,000 tested, under 10 active; P97697; inhibition (IP1 accumulation), % at 46.1 µM; active = well fitted curve in the direction sought with a large enough effect in the signal ratio, not every such curve was filed as active; inconclusive = small, poorly fitted or top-dose-only effect, or a change in a side signal; inactive = no such curve, though single readings can be large or run the other way; the % refers to the signal ratio;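 note: cells stimulated with carbachol in lithium chloride buffer; higher means more IMPase inhibition seen as more IP1 and lower FRET ratio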
Target sequence (P97697 whole entry, looked up): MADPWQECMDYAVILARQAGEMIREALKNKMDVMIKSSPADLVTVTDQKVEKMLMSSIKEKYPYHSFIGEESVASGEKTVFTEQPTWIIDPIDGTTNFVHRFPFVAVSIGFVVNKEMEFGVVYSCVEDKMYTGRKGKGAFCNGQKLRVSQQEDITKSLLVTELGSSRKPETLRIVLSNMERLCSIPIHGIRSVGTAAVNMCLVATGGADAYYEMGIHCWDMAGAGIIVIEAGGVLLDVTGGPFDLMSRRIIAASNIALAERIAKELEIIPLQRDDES
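Cellular IMPase inhibition is scored as a rise in cytosolic IP1, detected by competitive TR-FRET between d2-labelled IP1 and a europium anti-IP1 antibody. M1-expressing CHO cells were stimulated with carbachol for 30 min at 37C, with lithium (50 mM LiCl) present in the buffer.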
ALOX12 inhib: 12-hLO (ALOX12) enzyme inhibition; P18054; purified 12-hLO, xylenol orange hydroperoxide absorbance; Potency, µM (highest dose often 57.1 µM), usual class: inhibitors; 150,000 compounds, 0.12% hits; AID 1452; note: nearly all actives have a fitted effect of over 55% in size
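Purified human 12hLO (150 nM final) was preincubated with compounds for 15 min at room temperature in 25 mM Hepes pH 7.0, 0.01% Triton X-100, then reacted with 40 uM arachidonic acid for 30 min. Hydroperoxide was detected with ferrous iron/xylenol orange.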
IMPase Li inh: membrane-permeable IMPase blocker, potentiated with lithium; CHO-M1 cells, IP1 TR-FRET (IP-One), carbachol + lithium; Potency, µM (top dose mostly 59.4 µM), most hits filed as inhibitors; AID 1457; 210,000 compounds, 0.35% hits;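 note: IP1 builds up when IMPase is blocked and the TR-FRET signal falls; nearly all actives have a fitted effect of over 50% in size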
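IP1 accumulation measured by competitive TR-FRET in lysed CHO-M1 cells after 30 min compound exposure at 37C, with a small lithium addition to potentiate weak responses. Hill-equation AC50 from ratio and donor-channel data.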
Hits are given with their value; – = inactive; ? = inconclusive; · = no result given; [ ] = remark or other dose. Unless noted, calls come from the whole dose curve; as a rule, active = well fitted curve in the direction sought with a large enough effect; inconclusive = small, poorly fitted or top-dose-only effect, or another doubt; inactive = no such curve, though single readings can be large; an effect the other way counts as inactive or inconclusive.

SMILES	15-hLO-2 inh	PNC inhibitor	HPGD block	IMPase inh	ALOX12 inhib	IMPase Li inh
Cc1ccccc1NCC(=O)N/N=C/C(Br)=C/c1ccccc1	–	?	?	–	–	–
Cc1ccc(Sc2ncnc(N)c2[N+](=O)[O-])cc1	·	–	–	–	–	–
CN(C)c1nc(OCCNC(=O)COc2ccccc2Cl)nc(N(C)C)n1	·	-83.6	–	–	–	–
CCOc1cc(/C=C2/C(=O)N(c3ccccc3)N=C2C)ccc1OC(=O)c1cccs1	?	–	20µM	–	–	–
CCOC(=O)c1sc(NC(=O)C2CC2)nc1C	–	–	–	–	–	–
O=C(NC(=S)Nc1ccc(N2CCOCC2)cc1)c1ccc2c(c1)OCCO2	·	–	?	·	–	–
CCOC(=O)COc1ccc(Br)cc1/C=C/c1[nH]c(=O)[nH]c(=O)c1[N+](=O)[O-]	·	·	·	·	·	–
COc1cccc2cc(C(=O)N(Cc3ccccc3)CC3CCCO3)c(=O)oc12 (configuration not stated)	·	–	–	–	–	–
O=C(N/N=C/C1C(c2ccccc2)C1(Cl)Cl)c1cccc(Br)c1 (configuration not stated)	–	–	–	–	–	–
Cc1ccc(OCC(=O)N2CCc3ccccc32)cc1	·	–	–	·	–	–
CSC(=NNC(=O)c1ccc(O)cc1)SC	–	–	16µM	–	–	–
CCOC(=O)CCC(NC(=O)CCC(=O)NC(CCC(=O)OCC)C(=O)OCC)C(=O)OCC (configuration not stated)	·	-134.0	–	·	–	–
Cc1ccc(C(C(=O)Nc2ccc3c(c2)OCO3)N(C)C(=O)Cc2c[nH]c3ccccc23)cc1 (configuration not stated)	·	–	–	·	–	–
COc1ccc2c3c(cccc13)C(=O)N(O)C2=O	·	–	–	·	–	–
CC(C)(C)c1ccc(C(=O)OCCNC(=O)c2c(Cl)nc3ccccn23)cc1	–	–	11.2µM	–	–	–
Cc1cc(C)cc(N(CC(=O)N2CCn3c2nc2ccccc23)S(=O)(=O)c2c(C)noc2C)c1	–	–	–	–	–	–
Cc1cc(C)cc(OCCOCCn2c(-c3ccc(Cl)cc3)nc3ccccc3c2=O)c1	·	·	·	–	·	·
CCOC(=O)CSc1nnnn1-c1cccc2ccccc12	·	–	25µM	–	–	–
Cc1ccc(C(=O)C[n+]2ccc(-c3nnc4n3CCC4)cc2)cc1	·	–	–	–	–	–
CN(C)S(=O)(=O)c1ccc(C(=O)Nc2ccc(CCC(=O)N3CCCC3)cc2)cc1	–	?	16µM	–	–	–
CCOc1ccccc1C(=O)NN1C(=O)CCC1=O	·	-114	–	·	–	–
Cc1nc(SCC(=O)NC(C)(C#N)C2CC2)c2c(-c3cccs3)csc2n1 (configuration not stated)	·	?	–	–	–	–
Clc1ccccc1CSc1nnc(-c2cccnc2)n1Cc1ccco1	–	?	28.2µM	–	–	–
COc1cccc(CC2(CO)CCCN(Cc3sc(N4CCCC4)nc3Cl)C2)c1 (configuration not stated)	·	·	·	·	·	–
COC(=O)c1c(Cl)c2n3ccccc3c(C)c(-c3ccccc3)c-2c1C(=O)OC	·	–	–	·	–	10µM
SMILES	15-hLO-2 inh	PNC inhibitor	HPGD block	IMPase inh	ALOX12 inhib	IMPase Li inh
O=c1c2ccccc2sn1-c1nccs1	·	·	·	·	·	–
COC(=O)NNC(=O)COc1ccc2ccccc2c1Br	·	-82	16µM	·	–	?
Cc1ccc(NC(=O)CN2C(=O)NC(Cc3c[nH]c4ccccc34)C2=O)cc1S(=O)(=O)N1CCCCC1 (configuration not stated)	·	–	–	·	–	–
CN1C(=O)c2ccc(C(=O)NCc3ccccc3)cc2C1=O	–[11.4 µM]	-92.4	–	–[1.84 µM]	–	–
CC(C)CCNC(=O)CCCOc1cc(=O)n(C)c2ccccc12	–	–	15.8µM	–	–	–
O=C(Nc1ccccc1)c1ccc(-c2ccccc2Cl)o1	·	-92	–	·	–	–
CC(C)Oc1ccc(C(=O)NC2(C(F)(F)F)NC(=O)N(CCCc3ccccc3)C2=O)cc1 (configuration not stated)	·	–	–	·	–	–
Cn1c(SCC(=O)Nc2ccc3nc(SCC(=O)NC4CC4)sc3c2)nnc1-c1ccccc1	·	?	3.55µM	–	–	–
O=c1[nH]c(C2CCCN(S(=O)(=O)c3ccc(F)cc3)C2)nc2c1nnn2Cc1ccccc1 (configuration not stated)	–	–	13µM	–	–	–
O=C(COc1ccc(Cl)cc1Cl)NCc1ccncc1	–	–	25µM	–	–	–
CC(C)CC(=O)c1c[nH]c(C(=O)NCC2CCCO2)c1 (configuration not stated)	–	–	20µM	–	–	–
Cc1ccc(SCCC(=O)N2CCC(C)CC2)cc1	·	–	7.9µM	–	–	–
CCN1/C(=C/c2ccc3cc(C)cc(C)c3[n+]2CC)Sc2cc(C)ccc21	·	·	·	·	·	11µM
O=C(Nc1cc(C(F)(F)F)ccc1N1CCOCC1)C1Cc2ccccc2CN1C(=O)c1ccco1 (configuration not stated)	–	–	?	–	–	–
O=C(C1COc2ccccc2O1)N1CCc2ccccc2C1 (configuration not stated)	·	?	7.1µM	–	–	–
CN(C)c1ccc(N=NS(=O)(=O)O)cc1	–	·	–	·	–	–
CCC(=O)NCCNc1ccc([N+](=O)[O-])cn1	·	-80.7	–	·	–	–
O=C(OCn1nnc2ccccc2c1=O)c1ccc2ncsc2c1	–	–	25.1µM	–	–	–
COc1ccc(CCNC(=O)CCC2COc3ccccc3O2)cc1OC (configuration not stated)	·	–	–	–	–	–
O=C(/C(=N/N=C/c1ccc(O)c(O)c1O)c1ccccc1)c1ccccc1	·	–	2µM	·	?	–
COc1cccc(N=CC2=C(O)CC(C)(C)CC2=O)c1	·	-113	–	·	–	–
Oc1c(Cl)cc(Cl)c(Cl)c1Cl	–	·	?	·	–	–
C=CCCCCCCCCCCCc1ccco1	–	·	0.79µM	·	–	–
